Compound activity as filed in PubChem BioAssay.
In the library only some 7.4% were active in any assay of this set; here they are far more common.
hNpr1 antagonist: Natriuretic polypeptide receptor (hNpr1) antagonism - Primary qHTS. Atrial natriuretic peptide receptor 1 (Homo sapiens), P16066. HEK293 hNpr1 GloSensor cGMP, ANP-stimulated luminescence. Potency, µM (top dose mostly 46.3 µM), inactives show at the highest dose activity change, negative = inhibition, usual class: inhibitors. hit rate 1.6% among 76,000. AID 1347048, 2019; calls by dose curve; note: % is set by controls: 0 for no effect and ±100 for the full control effect; nearly all actives have a fitted effect of over 60% in size
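HEK293 cells stably expressing human Npr1 and cGMP GloSensor pGS-40F, loaded 2 h with 2% GloSensor reagent, given compound 30 min at room temperature. Luminescence read before and 20 min after 0.1 nM hNppA.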
HEK cytotox: Cytotoxic Profiling in HEK 293 Cell Line of Diverse Libraries Using Quantitative High-Throughput Screening; HEK 293 viability, ATP luminescence (CellTiter-Glo), 48-72 h; Potency, µM (titrated, usually from 115 µM), for inactives: at the top dose activity change, negative = cytotoxicity, hits mostly inhibitors; hit rate 6.6% among 94,000; AID 1345083, 2018; note: % is set by controls: 0 for no effect and ±100 for the full control effect; nearly all actives have a fitted effect of over 60% in size
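250 HEK 293 cells/well; compound by pintool; incubated 48 or 72 hr at 37 degree Celsius; CellTiter-Glo added, 10 min RT, luminescence imaged.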
Luciferase inh: Firefly luciferase inhibition profiling of diverse chemical library using quantitative high-throughput screening. Luciferin 4-monooxygenase (Photinus pyralis), P08659. purified P. pyralis luciferase, luminescence, biochemical. Potency, µM (series often up to 115 µM), hits mostly inhibitors. hit rate 2.5% among 76,000; note: % is set by controls: 0 for no effect and ±100 for the full control effect; nearly all actives have a fitted effect of over 65% in size
Target sequence (P08659 whole entry, looked up): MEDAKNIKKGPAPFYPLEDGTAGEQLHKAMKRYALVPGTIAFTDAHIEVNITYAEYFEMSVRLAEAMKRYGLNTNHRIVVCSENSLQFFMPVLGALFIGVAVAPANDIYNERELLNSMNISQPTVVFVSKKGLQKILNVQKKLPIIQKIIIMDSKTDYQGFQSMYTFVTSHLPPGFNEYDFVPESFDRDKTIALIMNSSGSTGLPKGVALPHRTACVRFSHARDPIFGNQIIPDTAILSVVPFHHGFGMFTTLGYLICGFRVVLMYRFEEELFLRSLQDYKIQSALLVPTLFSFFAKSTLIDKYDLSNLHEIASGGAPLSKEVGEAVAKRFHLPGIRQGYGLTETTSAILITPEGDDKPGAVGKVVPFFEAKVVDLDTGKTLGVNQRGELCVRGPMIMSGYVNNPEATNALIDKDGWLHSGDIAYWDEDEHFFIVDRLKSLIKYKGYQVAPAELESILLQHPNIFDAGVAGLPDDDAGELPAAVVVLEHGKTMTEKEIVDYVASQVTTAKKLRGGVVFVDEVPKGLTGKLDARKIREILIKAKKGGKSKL
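Luminescence read by CCD imaging after purified firefly luciferase (10nM final) was added to substrate buffer holding 10uM D-luciferin and 10uM ATP, pH 7.5, pre-dosed with compound.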
SNCA expr inhib: Primary qHTS assay for inhibitors of alpha-synuclein gene (SNCA) expression; HEK-293 SNCA-luciferase knock-in, luminescence, 24 h; Potency, µM (titrated, usually from 57.2 µM), for the others: at the top dose activity change, negative = inhibition, usual class: inhibitors; hit rate 0.17% among 140,000; AID 1671194, 2021;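 note: plate controls were DMSO cells for no effect and cell-free wells for full effect; nearly all actives have a fitted effect of over 45% in size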
3T3 cytotox: Cytotoxic Profiling in NIH 3T3 Cell Line of Diverse Libraries Using Quantitative High-Throughput Screening; NIH 3T3 viability, CellTiter-Glo ATP luminescence, 48-72 h; Potency, µM (series often up to 96.7 µM), without a hit: at the top dose activity change, negative = cytotoxicity, hits mostly inhibitors; hit rate 4.3% among 94,000; AID 1345082, 2018; note: % is set by controls: 0 for no effect and ±100 for the full control effect; nearly all actives have a fitted effect of over 55% in size
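Mouse fibroblast NIH 3T3 cells, 400 per well, received compound via pintool and were incubated for 48 or 72 hr prior to CellTiter-Glo ATP luminescence measurement.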
HEK293 viab: GF-AFC viability counterscreen for inhibitors of alpha-synuclein gene (SNCA) expression; Potency, µM (titrated, usually from 57.1 µM), for inactives: top-dose activity change, negative = cytotoxicity, hits mostly cytotoxic; HEK-293-SNCA-luc viability, GF-AFC fluorescence, 24 h; hit rate 0.12% among 150,000;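 note: 0% = DMSO-treated cells and -100% = medium-only wells without cells; nearly all actives have a fitted effect of over 30% in size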
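HEK-293-SNCA-luc cells (1500/well) plated 24 h, then exposed 24 h to a dilution series; GF-AFC added 30 min at 37C, fluorescence 405/540 nm; normalised to medium-only and DMSO wells, Hill fit.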
Npr1 antag conf: Natriuretic polypeptide receptor (hNpr1) antagonism - Confirmation; shares compounds with hNpr1 antagonist; Potency, µM (series often up to 57.6 µM), for inactives: at the highest dose activity change, negative = inhibition, actives largely listed as inhibitors; HEK293 hNpr1 cGMP GloSensor luminescence, ANP-stimulated; hit rate 76% among 1,400; calls by dose curve; note: nearly all actives have a fitted effect of over 70% in size
Npr2 selectivity: Natriuretic polypeptide receptor (hNpr2) antagonism - Subtype selectivity assay. hit rate 67% among 1,400. Potency, µM (series often up to 57.6 µM), without a hit: at the highest dose activity change, negative = inhibition, hits mostly inhibitors. HEK293 hNpr2 GloSensor cGMP luminescence, CNP-stimulated. AID 1347046, 2019. shares compounds with hNpr1 antagonist; calls by dose curve; note: nearly all actives have a fitted effect of over 70% in size
FLuc counter: Natriuretic polypeptide receptor (hNpr1) antagonism - Confirmation firefly luciferase (FLuc) inhibition counterscreen. Potency, µM (highest dose often 57.6 µM), for the others: top-dose activity change, negative = inhibition, hits mostly inhibitors. purified FLuc enzyme, luminescence, Km substrate. hit rate 0.7% among 1,400. shares compounds with hNpr1 antagonist; note: 0% is about no effect
GloSensor cGMP: Natriuretic polypeptide receptor (hNpr1) antagonism - Counterscreen GloSensor control cell line; shares compounds with hNpr1 antagonist; HEK293 GloSensor cGMP, SNP-stimulated, luminescence; Potency, µM (titrated, usually from 57.6 µM), inactives show top-dose activity change, negative = inhibition, hits mostly inhibitors; hit rate 69% among 1,400; AID 1347051, 2019; calls by dose curve; note: % is set by controls: 0 for no effect and ±100 for the full control effect; nearly all actives have a fitted effect of over 70% in size
The depositor's hits bear a star; i = inactive; ? = inconclusive; / = not tested or not shown; [ ] = another dose, or the depositor's remark. Unless noted, calls come from the whole dose curve; as a rule, active = well fitted curve in the direction sought with a large enough effect; inconclusive = small, poorly fitted or top-dose-only effect, or another doubt; inactive = no such curve, though single readings can be large; an effect the other way counts as inactive or inconclusive. Potency is the fitted concentration of half-maximal effect.

SMILES | hNpr1 antagonist | HEK cytotox | Luciferase inh | SNCA expr inhib | 3T3 cytotox | HEK293 viab | Npr1 antag conf | Npr2 selectivity | FLuc counter | GloSensor cGMP
COc1ccc(-c2noc(COC(=O)C3=CN(C)S(=O)(=O)N=C3C)n2)cc1 | 7.9µM* | ? | i | -4% | -24% | -1% | 12µM* | 17µM* | -8% | 14µM*
O=S(=O)(c1ccc2c(c1)CCCC2)N1CCCC(Cn2cnc3cccnc32)C1 (stereo not given) | ? | ? | i | -23% | ? | -11% | 24µM* | 19µM* | -2% | 24µM*
O=C(NCCCc1ccccc1)C1CCN(c2cc(C(F)(F)F)ncn2)CC1 | 11µM* | ? | i | ? | ? | 11% | 22µM* | 19µM* | -1% | 11µM*
O=C(NC1CCCCCC1)C1CCc2nnc(C3CC3)n21 (stereo not given) | / | -20% | / | 10% | ? | 0%[12.5 µM] | / | / | / | /
CCc1noc(CC2CCOC3(CCN(S(=O)(=O)c4cccc(OC)c4)CC3)C2)n1 (stereo not given) | 16µM* | ? | i | -31% | ? | -10% | 22µM* | 22µM* | -1% | 19µM*
O=C(Nc1cccc(C(F)(F)F)c1)c1cc(CN2CCOCC2)on1 | / | / | / | 5% | / | -2% | / | / | / | /
C[S+](=O)([O-])c1ccc(-c2cc(C(=O)NCCc3ccc(Cl)cc3)nn3cccc23)cc1 | / | ? | / | 42% | 22µM* | ? | ? | ? | 15µM* | ?
CC(C)(C)COC(=O)N1C[C@H](C(N)=O)[C@H]2c3ccccc3N(CC3CC3)C(=O)[C@]21C | / | ? | / | 5%[25.6 µM] | -24%[46.1 µM] | 1%[23.9 µM] | / | / | / | /
COC(=O)c1cccc(C(=O)N2CCC(Cc3nc(-c4ccc(F)cc4)no3)CC2)c1 | 7.1µM* | ? | i | ? | ? | -3% | 6.1µM* | 6.9µM* | -2% | 5.4µM*
COc1ccc(-c2cc(C[C@@H]3CC[C@H](O)[C@@H](CNCc4ccccc4OC)O3)no2)cc1 | 28µM* | 32µM* | ? | -12%[87.6 µM] | 56µM* | -14%[87.6 µM] | 31µM* | 35µM* | ? | ?
O=C(Cc1cccc(Cl)c1)NC1CCCN(c2ccnc3ccnn23)C1 (stereo not given) | / | ? | / | 15% | -26% | 1% | / | / | / | /
CN(C)CCNC(=O)c1nc2nc(-c3ccccc3)c(-c3ccc(O)c(F)c3)cc2n1C | 22µM* | 71µM* | i | 12%[87.6 µM] | 45µM* | -25%[87.6 µM] | 35µM* | 20µM* | 2%[86.2 µM] | -8%[86.2 µM]
O=C(CN1C(=O)NC(c2ccc(Cl)cc2)C2=C1COC2=O)Nc1ccc(Br)cc1F (stereo not given) | ? | 35µM* | i | ? | 28µM* | -20% | 24µM* | ? | -1% | 27µM*
CC(C)(C)OC(=O)N1CC(NCc2ccc(-c3ccc(OC(F)(F)F)cc3)cc2)C1 | / | ? | / | ? | ? | ? | 22µM* | 22µM* | -2% | 17µM*
CN(Cc1cccnc1)c1ccc2ncc(Nc3cccc(C(F)(F)F)c3)n2n1 | 13µM* | 40µM* | i | ? | ? | -9%[87.6 µM] | 14µM* | 16µM* | -3%[86.2 µM] | 13µM*
CCOC(=O)[C@@H]1[C@@H](OC)C(=O)N(C)C12CCN(C(=O)c1cc(OC)c(OC)c(OC)c1)CC2 | / | -2% | / | / | ? | / | / | / | / | /
C=CCNC(=O)c1coc(COc2ccc3c(c2)C(c2cccc(F)c2)N(C(=O)C2CC2)CC3)n1 (stereo not given) | -17% | ? | i | -13% | ? | 3% | / | / | / | /
CN(C)c1ncc2c(n1)C(C)(C(=O)NCC1CC1)CCC2 (stereo not given) | -9%[70.6 µM] | ? | i | -25%[87.6 µM] | ? | 2%[87.6 µM] | / | / | / | /
O=C(CCC1CC1)N1CCC(c2cc(Cc3ccccc3)[nH]n2)CC1 | -27% | ? | i | 68% | ? | -2% | -27% | -25% | -12% | -27%
COc1c[nH]c(CN2CCCC(Nc3ccc(C(C)C)cc3)C2)cc1=O (stereo not given) | ? | ? | i | 19% | ? | 2% | 22µM* | 19µM* | -1% | 22µM*
CC(C)NC(=O)[C@H]1CN(Cc2ccccc2)C[C@H]1C(=O)O | / | -12% | / | -19% | -27% | 10% | / | / | / | /
COc1cccc(CN2CCC(Oc3ccc(-c4noc(C5CC5)n4)cc3)C2)c1 (stereo not given) | 11µM* | 40µM* | i | 36% | ? | 6% | ? | ? | -19% | 27µM*
CC(C)c1noc(CC2CCN(C(=O)c3ccc4c(c3)OCO4)CC2)n1 | -13% | ? | i | -12% | ? | -8% | / | / | / | /
COc1ccc(OC)c(NC(=O)CSc2c3c(nc4cc(Cl)ccc24)CCCC3)c1 | / | / | / | 2% | / | -6% | / | / | / | /
CCCCOc1ccc(C(=O)N2CCC[C@H]2c2nc(-c3ccc(OC)cc3)no2)cc1 | ? | 25µM* | i | -7% | ? | -14% | ? | -26% | -16% | ?
